Values joined by “and” are separate entries in the source; they are usually repeats but may differ in a detail not shown here. Identical values can stand only once. More than one record can exist for a structure, and the calls need not agree. Active and inactive are the calls of the source. The calls were made as follows: active = hit-call score of the fitted dose curve at least 0.9, where 1 is the maximum; inactive = score below 0.9.

Read-out in this assay: Glutathione S-Transferase (GSTA2), GSTA2 (gene 2939)
The assay can be described thus: LTEA_HepaRG_GSTA2: Life Technologies and Expression Analysis (LTEA) Assay for Glutathione S-Transferase (GSTA2) using HepaRG (AID 2283497). The note with it: mRNA level, 48 h; actives raise or lower the signal. The procedure: LTEA_HepaRG is a cell based, multiplexed-readout assay that uses HepaRG, a human liver cell line, with measurements taken at 48 hours after chemical dosing on a 96-well plate.LTEA_HepaRG_GSTA2 is one of 102 assay component(s) measured in the LTEA HepaRG cell culture assay. It is a marker of Oxidative Stress.Data from the assay component LTEA_HepaRG_GSTA2 was analyzed into 1 endpoint. This assay endpoint, LTEA_HepaRG_GSTA2, was analyzed with bidirectional fitting relative to DMSO as the negative control and baseline of activity. Using a type of inducible reporter, measures of mRNA induction for gain or loss-of-signal activity can be used to understand regulation of transcription factor activity. To generalize the intended target to other relatable targets, this assay endpoint is annotated to the transferase intended target family, where the subfamily is alkyl and aryl transferase.
A total of 1060 chemcials from the ToxCast library were tested in eight-point concentration-response experiments. Cell culture and cytotoxicity assays were conducted at Thermo Fisher Scientific's Custom Services facility (Madison, WI). A single lot of human HepaRG cells (Thermo Fisher Scientific, Frederick, MD) was used for the cell culture experiments. 96-well format collagen type I coated plates of human HepaRG cells were prepared using established methods. Briefly, cryopreserved HepaRG cells were thawed, plated at a density of approximately 100,000 cells/well in HepaRG Thaw, Plate, and General Purpose media (HPRG770, Thermo Fisher Scientific), and incubated for 48 hours. 0.5% DMSO was selected as vehicle control to balance the requisite need of DMSO in HepaRG cultures to maintain differentiation (for example, baseline metabolism, proportions of hepatocytes vs. cholangiocytes), while enabling further hepatic receptor pathway activation (for example, PXR and CAR) in response to chemical exposure. 48 hours after plating, the culture medium was replaced with HepaRG Serum-Free Incudtion Media. Cells were exposed to each test chemical in duplicate and maintained in CO2 incubators for another 48 hours. Chemical plates were thawed to room temperature and 200x concentrations of treatment groups were prepared. 8-point conentration-reponse curves were made with the highest exposure at 100 uM, followed by half-log dilutions, all in 0.5% DMSO. Each test plate contained variouse controls, induction positive controls (1mM phenobarbital), cytotoxicity positive controls ([…] aflatoxin B1), vehicle controls (0.5% DMSO), and total lysis controls (0.5% DMSO). Cell morphology images were taken using an Essen IncuCyte FLR automated microscope, with six 96-well plates imaged in about 24 minutes. Images were captured and exported and JPEG files. Spent culture media was transfered to black-well plates for the LDH assay, and remaining media was sorted at -80 C for later use. Cells were treated with RLT buffer and frozen until shipped for gene expression analysis. Total RNA was isolated from the cell suspension in 75 uL of Buffer RLT (Qiagen, Germantown, MD 20874) by Quintiles/Expression Analysis (Durham, NC) using a custom isolation procedure. Total RNA from each plate well was transferred to a preamplification plate. Fluidigm's 96.96 Dynamic ArrayTM (Fluidigm, Amsterdam, the Netherlands) technology was used for gene expression analyses by quantitative reverse transcription polymerase chain reaction (qRT-PCR, performed by Quintiles/Expression Analysis, Durham, NC)89. Standard TaqManTM Assays (Applied Biosystems/ThermoFisher Scientific, Foster City, CA) were used to assess the expression of 93 genes selected based on their selectivity and sensitivity to important hepatic receptors known to be modulated by environmental chemicals; importance in human hepatocyte functionality; and hepatotoxicity. […]
For the compound `C=CCC1=C(C)[C@@H](OC(=O)[C@@H]2[C@@H](C=C(C)C)C2(C)C)CC1=O`, the outcome was inactive.

For the compound `C=CCC1=C(C)C(OC(=O)C2C(C=C(C)C)C2(C)C)CC1=O` (stereo not given), the call was inactive and the AC50 was 84.3 µM (active).

For `CS/C(C)=N/OC(=O)N(C)SN(C)C(=O)O/N=C(\C)SC`, the call was inactive.

In the case of `Cc1ccc(-c2c(Cl)nc(C#N)n2S(=O)(=O)N(C)C)cc1`, the AC50 was 9.43 µM (active).

Consider `CCCC1COC(Cn2cncn2)(c2ccc(Cl)cc2Cl)O1` (stereo not given), for which the AC50 is 37 µM (active).

Turning to `CC(C)Oc1cc(-n2nc(C(C)(C)C)oc2=O)c(Cl)cc1Cl`, the AC50 was 80.8 µM (active).

Regarding `C#CCOS(=O)OC1CCCCC1Oc1ccc(C(C)(C)C)cc1` (stereo not given), the AC50 is 27.7 µM (active).

With `O=C(Nc1ccccc1)Nc1ccnc(Cl)c1`, the half-maximal activity concentration (AC50) was 24.9 µM (active).

For `CO/C=C(/C(=O)OC)c1ccccc1Oc1cc(Oc2ccccc2C#N)ncn1`, the AC50 was 81.5 µM (active) and 81 µM (active) and 78.7 µM (active).

For the compound `O=C(O)c1nc(Cl)ccc1Cl`, the concentration at half-maximal activity (AC50) is 50 µM (active) and the result was inactive.

For the compound `COc1cnc(OC)n2nc(NS(=O)(=O)c3c(OCC(F)F)cccc3C(F)(F)F)nc12`, the compound was called inactive.

On to `N#Cc1nn(-c2c(Cl)cc(C(F)(F)F)cc2Cl)c(N)c1S(=O)C(F)(F)F` (stereo not given), for which the AC50 is 32 µM (active).

In the case of `COc1nc(NC(C)C)nc(NC(C)C)n1`, the compound was classed as inactive.

On to `CCCCOC(=O)c1ccccc1C(=O)OCCCC`, for which the outcome was inactive.

On to `CC(Oc1ccc(Cl)cc1Cl)C(=O)O` (stereo not given), for which the outcome was inactive.

Turning to `CNC(=S)S`, the result was inactive.

Consider `CC1=C(C(=O)Nc2ccccc2)SCCO1`, for which the outcome was inactive.

For `N#Cc1cc(Br)c(O)c(Br)c1`, the half-maximal activity concentration (AC50) was 22 µM (active).

Turning to `COC(=O)C=C(C)OP(=O)(OC)OC`, the outcome was inactive.

On to `CCCCNC(=O)n1c(NC(=O)OC)nc2ccccc21`, for which the call was inactive.

For `N#CC(CCc1ccc(Cl)cc1)(Cn1cncn1)c1ccccc1` (stereo not given), the AC50 is 68 µM (active).

On to `COC(=O)c1ccccc1C(=O)OC`, for which the outcome was inactive.

Regarding `CC(C)C1(C)N=C(c2nc3ccccc3cc2C(=O)O)NC1=O` (stereo not given), the call was inactive.

In the case of `Cc1c(F)c(F)c(COC(=O)C2C(/C=C(\Cl)C(F)(F)F)C2(C)C)c(F)c1F` (stereo not given), the result was inactive.

Turning to `CCNc1nc(Cl)nc(NC(C)C)n1`, the compound was classed as inactive.

Consider `COP(N)(=O)SC` (stereo not given), for which the outcome was inactive.

With `CCOC(=O)C(Cl)Cc1cc(-n2nc(C)n(C(F)F)c2=O)c(F)cc1Cl` (stereo not given), the compound was called inactive.

Consider `C=CC1(C)OC(=O)N(c2cc(Cl)cc(Cl)c2)C1=O` (stereo not given), for which the compound was called inactive.

With `CCNc1nc(Cl)nc(NCC)n1`, the compound was classed as inactive.

As for `CCON=C(CC)C1=C(O)CC(c2c(C)cc(C)cc2C)CC1=O` (stereo not given), the outcome was inactive.

As to `Oc1ccccc1-c1ccccc1`, the compound was classed as inactive.

Turning to `COP(=S)(OC)Oc1nc(Cl)c(Cl)cc1Cl`, the compound was called inactive.

Take `CCCN(CCC)c1c([N+](=O)[O-])cc(S(N)(=O)=O)cc1[N+](=O)[O-]`: the AC50 is 91 µM (active) and 68.4 µM (active) and 83.1 µM (active).

In the case of `COC(=O)N(OC)c1ccccc1COc1ccn(-c2ccc(Cl)cc2)n1`, the AC50 is 78.7 µM (active).

As for `CCOc1cc(Oc2ccc(C(F)(F)F)cc2Cl)ccc1[N+](=O)[O-]`, the concentration at half-maximal activity (AC50) was 39.9 µM (active).

For `OC(c1ccc(Cl)cc1)(c1cncnc1)c1ccccc1Cl` (stereo not given), the concentration at half-maximal activity (AC50) is 74.8 µM (active).

As to `CC1COC(Cn2cncn2)(c2ccc(Oc3ccc(Cl)cc3)cc2Cl)O1` (stereo not given), the AC50 is 19.7 µM (active).

For the compound `CCOC(=O)CC(SP(=S)(OC)OC)C(=O)OCC` (stereo not given), the compound was called inactive.

The term AC50 denotes the concentration giving half of the maximal activity seen.

Values taken from PubChem BioAssay (EPA / NIEHS).
